As usually defined, the inhibition is the relative decrease from the control value, in per cent.

Values without a mark were called inactive. For some of these results: Measured potencies and affinities stand elsewhere. Active and inactive are the calls of the source. Unless noted, no rule for the calls is given here.

Results on 20 molecules are retold here after PubChem BioAssay.

The nature of assay [1]: antimalarial activity against Dd2 strain (AID 2302;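 active = growth inhibition above 50% at the single 2 µM test dose, taken to imply half-maximal potency below 2 µM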;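 also: 0% = DMSO untreated growth and 100% = chloroquine plus artemisinin killed control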). To be noted: P. falciparum Dd2 in RBCs, LDH growth readout, 72 h; at 2 µM; stronger effect = higher value.
The nature of assay [2]: HepG2 cytotoxicity, primary screen, cytotoxicity control for P. falciparum antimalarial project, cell-based, ATP luminescence (AID 2303;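 active = inhibition above 50%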;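 also: 0% = DMSO wells and 100% = digitonin-killed cells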). To be noted: HepG2 viability, 24-48 h, at 10 µM, stronger effect = higher value.
For assay [3], the target named is L-lactate dehydrogenase (Plasmodium falciparum (isolate CDC / Honduras)) (UniProt Q27743). Briefly: PfLDH activity inhibition – cell lysate, 3D7 strain, counter-screen for P. falciparum growth inhibition project (AID 2304).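 Also: 0% = vehicle and 100% = reference inhibitor.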 To be noted: P. falciparum 3D7 crude extract, LDH APAD/NBT absorbance; at 2 µM; stronger effect = higher value. In general terms: The purpose of a counterscreen is to sort out artefacts and off-target activity.
Sequence of L-lactate dehydrogenase (Plasmodium falciparum (isolate CDC / Honduras)) (Q27743 whole entry, looked up): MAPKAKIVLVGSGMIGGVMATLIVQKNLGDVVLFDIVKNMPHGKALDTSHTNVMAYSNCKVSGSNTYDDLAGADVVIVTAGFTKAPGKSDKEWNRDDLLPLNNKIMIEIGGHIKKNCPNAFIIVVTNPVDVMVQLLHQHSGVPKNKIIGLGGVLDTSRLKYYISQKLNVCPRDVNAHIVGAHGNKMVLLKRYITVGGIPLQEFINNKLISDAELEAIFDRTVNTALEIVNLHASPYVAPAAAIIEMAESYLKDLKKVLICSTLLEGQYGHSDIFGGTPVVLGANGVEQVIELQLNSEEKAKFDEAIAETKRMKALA

Assay [4] can be described thus: inhibition of 3D7 malaria parasite growth – strain 3D7 (AID 2306).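 Also: 0% = DMSO wells and 100% = chloroquine plus artemisinin control wells.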 To be noted: P. falciparum 3D7 erythrocytic growth, LDH absorbance, 72 h; at 2 µM; stronger effect = higher value.
Assay [5] concerns the target Calcium-dependent protein kinase 1 (Plasmodium falciparum (isolate 3D7)) (UniProt P62344). Put plainly: PfCDPK1 kinase inhibitors, biochemical, TCAMS library (AID 1159585; cut-off not given, nearly all actives have IC50 up to about 0.98 µM;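 also: inhibitors leave more ATP so luminescence rises with inhibition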). To be noted: recombinant PfCDPK1, Kinase-Glo ATP depletion luminescence. Background: Kinase-Glo measures the ATP left after a reaction by luminescence.
Assay [6] has as its target Plasmodium falciparum protein kinase 6 (PK6, PF3D7_1337100) (UniProt Q8IDW1). Put plainly: PfPK6 kinase inhibitors, biochemical, TCAMS library (AID 1159586). To be noted: recombinant PfPK6, Kinase-Glo ATP depletion luminescence.
Assay [7] concerns the target Protein kinase 7 (PK7), Plasmodium falciparum 3D7 (PF3D7_0213400) (UniProt Q7YTF7). Briefly: inhibition of Plasmodium PK7 catalytic activity – biochemical, TCAMS antimalarial set, Kinase-Glo luminescence (AID 1159587). To be noted: recombinant PfPK7, Kinase-Glo ATP depletion luminescence.
In assay [8] the target is Calcium-dependent protein kinase 4 (Plasmodium falciparum (isolate 3D7)) (UniProt Q8IBS5). Briefly: PfCDPK4 kinase inhibitors, biochemical, TCAMS library (AID 1159588; cut-off not given, nearly all actives have IC50 up to about 0.91 µM). To be noted: recombinant PfCDPK4, Kinase-Glo ATP depletion luminescence.
Sequence of Calcium-dependent protein kinase 4 (Plasmodium falciparum (isolate 3D7)) (Q8IBS5 whole entry, looked up): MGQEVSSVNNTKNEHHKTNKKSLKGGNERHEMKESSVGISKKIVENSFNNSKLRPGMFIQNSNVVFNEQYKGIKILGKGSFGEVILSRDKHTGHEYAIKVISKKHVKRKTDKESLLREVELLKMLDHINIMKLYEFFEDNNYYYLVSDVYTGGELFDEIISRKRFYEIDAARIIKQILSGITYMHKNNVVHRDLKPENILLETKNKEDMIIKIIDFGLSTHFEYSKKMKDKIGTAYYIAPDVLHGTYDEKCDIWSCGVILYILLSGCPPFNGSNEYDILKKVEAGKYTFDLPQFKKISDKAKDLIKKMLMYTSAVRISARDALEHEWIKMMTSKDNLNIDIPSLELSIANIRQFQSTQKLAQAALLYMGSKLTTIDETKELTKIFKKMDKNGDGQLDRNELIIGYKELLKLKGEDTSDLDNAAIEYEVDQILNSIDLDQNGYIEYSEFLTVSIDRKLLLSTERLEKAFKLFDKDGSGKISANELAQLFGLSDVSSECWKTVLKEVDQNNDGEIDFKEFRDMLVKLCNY

Sequence of Protein kinase 7 (PK7), Plasmodium falciparum 3D7 (PF3D7_0213400) (Q7YTF7 1-343): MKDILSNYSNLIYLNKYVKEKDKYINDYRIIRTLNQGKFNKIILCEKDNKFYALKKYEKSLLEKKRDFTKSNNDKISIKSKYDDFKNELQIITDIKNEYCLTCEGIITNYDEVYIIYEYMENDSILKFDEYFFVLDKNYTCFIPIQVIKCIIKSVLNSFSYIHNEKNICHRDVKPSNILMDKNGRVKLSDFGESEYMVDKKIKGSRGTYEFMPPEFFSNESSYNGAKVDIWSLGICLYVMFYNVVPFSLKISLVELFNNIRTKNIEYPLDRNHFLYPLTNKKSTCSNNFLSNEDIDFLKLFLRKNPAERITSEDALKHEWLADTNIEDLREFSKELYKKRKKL
Sequence of Calcium-dependent protein kinase 1 (Plasmodium falciparum (isolate 3D7)) (P62344 whole entry, looked up): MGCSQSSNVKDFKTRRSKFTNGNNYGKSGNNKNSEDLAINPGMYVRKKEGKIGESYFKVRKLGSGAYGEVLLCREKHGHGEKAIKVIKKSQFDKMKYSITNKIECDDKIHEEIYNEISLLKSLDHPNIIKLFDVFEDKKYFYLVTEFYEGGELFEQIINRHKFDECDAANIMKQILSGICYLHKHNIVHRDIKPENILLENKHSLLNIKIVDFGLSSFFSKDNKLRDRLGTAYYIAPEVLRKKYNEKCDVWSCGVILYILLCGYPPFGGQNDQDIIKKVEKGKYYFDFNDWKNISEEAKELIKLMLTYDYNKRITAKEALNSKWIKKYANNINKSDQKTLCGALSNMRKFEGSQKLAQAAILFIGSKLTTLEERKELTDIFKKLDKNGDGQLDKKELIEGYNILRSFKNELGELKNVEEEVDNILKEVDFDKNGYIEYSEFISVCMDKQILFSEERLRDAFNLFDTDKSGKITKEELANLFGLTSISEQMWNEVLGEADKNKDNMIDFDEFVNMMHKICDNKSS
Sequence of Plasmodium falciparum protein kinase 6 (PK6, PF3D7_1337100) (Q8IDW1 1-305): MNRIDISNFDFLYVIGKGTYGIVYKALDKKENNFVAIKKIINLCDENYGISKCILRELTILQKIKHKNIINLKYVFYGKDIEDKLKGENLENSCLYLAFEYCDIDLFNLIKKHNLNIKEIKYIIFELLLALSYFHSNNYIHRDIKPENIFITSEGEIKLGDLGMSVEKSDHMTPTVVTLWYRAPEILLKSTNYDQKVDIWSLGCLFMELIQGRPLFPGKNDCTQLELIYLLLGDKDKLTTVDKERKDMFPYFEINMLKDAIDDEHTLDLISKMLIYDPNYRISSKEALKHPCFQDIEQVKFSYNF

In the case of `O=C(c1ccc(Cl)cc1)C1CCCN(C2CCN(CCc3ccccc3)CC2)C1` (stereo not given), the growth inhibition was 51% (active) in assay [1] and 96% (active) in assay [4]. Moreover, the inhibition was 37% in assay [2] and 1% in assay [3]. Further, the outcome in assay [5], in assay [6], in assay [7] and in assay [8] was inactive.

For the molecule `Cc1[nH]c2ccc(-c3ccccc3)cc2c(=O)c1Br`, the growth inhibition in assay [1] and in assay [4] was 97% (active) throughout. The figures for the inhibition in assay [2] and in assay [3] were -13% and 4%, respectively. The outcome in assay [5], in assay [6], in assay [7] and in assay [8] was inactive.

For `COc1ccc2ccccc2c1CON1C(N)=NC(N)=NC1(C)C`, the growth inhibition was 5% in assay [1] and 94% (active) in assay [4]. Further, the inhibition is 25% in assay [2] and -7% in assay [3]. Further, the outcome in assay [5], in assay [6], in assay [7] and in assay [8] was inactive.

On to `COc1ccc(Cl)cc1N1CCN(CCCNC(=O)c2ccc(-c3nc4cc(Cl)c(C)cc4[nH]3)s2)CC1`, for which the growth inhibition in assay [1] is 97% (active); in assay [4], 102% (active). Moreover, the inhibition in assay [2] was -1%; in assay [3], 1%. Besides, the result in assay [5], in assay [6], in assay [7] and in assay [8] was inactive.

With `COc1ccc2ncc(F)c(CCN3CCC(NCc4cc5c(cn4)OCCS5)CC3)c2c1`, the growth inhibition in assay [1] was 40%; in assay [4] it was 89% (active). In addition, the results for the inhibition in assay [2] and in assay [3] were 4% and -6%, respectively. For the same molecule, the result in assay [5], in assay [6], in assay [7] and in assay [8] was inactive.

`O=C(NC1CCN(CCC(NC(=O)c2ccccc2)c2ccc(Cl)c(Cl)c2)CC1)c1ccc(Cl)cc1` (stereo not given): the results for the growth inhibition in assay [1] and in assay [4] were 36% and 97% (active), respectively. Also, the inhibition in assay [2] is 17%; in assay [3], -2%. In addition, the outcome in assay [5], in assay [6], in assay [7] and in assay [8] was inactive.

As to `CCC(C(=O)Nc1ccccc1)n1nc(-c2ccc(C)c(S(=O)(=O)N3CCCCC3)c2)ccc1=O` (stereo not given), the growth inhibition in assay [1] is 67% (active); in assay [4] it was 85% (active). Besides, the inhibition in assay [2] is -2%; in assay [3], 4%. In addition, the outcome in assay [5], in assay [6], in assay [7] and in assay [8] was inactive.

`COc1cccc(CN2CCCN(Cc3cccc(NC(=O)c4cc5ccccc5s4)c3)CC2)c1`: the growth inhibition in assay [1] is 16%; in assay [4], 89% (active). Besides, the inhibition in assay [2] was 17%; in assay [3], -9%. Further, the outcome in assay [5], in assay [6], in assay [7] and in assay [8] was inactive.

As for `Cc1[nH]c(CNCCCNc2cc(=O)c3ccccc3[nH]2)c(Br)c1Br`, the growth inhibition in assay [1] was 47%; in assay [4], 91% (active). For the same molecule, the results for the inhibition in assay [2] and in assay [3] were -3% and 4%, respectively. The result in assay [5], in assay [6], in assay [7] and in assay [8] was inactive.

`Cc1cc(Nc2ccc(OCc3ccccc3Cl)cc2)c2cc(Cl)ccc2n1`: the figures for the growth inhibition in assay [1] and in assay [4] were 58% (active) and 100% (active), respectively. The inhibition in assay [2] is 33%; in assay [3], 5%. Moreover, the outcome in assay [5], in assay [6], in assay [7] and in assay [8] was inactive.

For the molecule `N#Cc1cccc(COC(=O)C2=C(COc3ccccc3Cl)NC(=O)NC2c2c[nH]c3cnccc23)c1` (stereo not given), the growth inhibition is -3% in assay [1] and 99% (active) in assay [4]. Moreover, the inhibition in assay [2] is 0%; in assay [3] it was -1%. Further, the result in assay [5], in assay [6], in assay [7] and in assay [8] was inactive.

Regarding `CN(CCN1CCC(c2c[nH]c3ccccc23)CC1)C(=O)OCCCCCNC(=O)/C=C/c1ccc(Cl)c(Cl)c1`, the growth inhibition is 44% in assay [1] and 95% (active) in assay [4]. For the same molecule, the inhibition is 39% in assay [2] and -4% in assay [3]. Further, the result in assay [5], in assay [6], in assay [7] and in assay [8] was inactive.

For `CCNc1cc(C)nc(Nc2ccc(NC(=O)C3CCCC3)cc2)n1`, the figures for the growth inhibition in assay [1] and in assay [4] were 69% (active) and 99% (active), respectively. The values for the inhibition in assay [2] and in assay [3] were 13% and 0%, respectively. The result in assay [5], in assay [6], in assay [7] and in assay [8] was inactive.

Take `O=C(c1ccc(Cl)c(Cl)c1)N1CCc2c([nH]c3ccccc23)C1CN1CCCC1` (stereo not given): the growth inhibition in assay [1] was 16%; in assay [4] it was 94% (active). In addition, the inhibition in assay [2] is 83% (active); in assay [3] it was 2%. Besides, the result in assay [5], in assay [6], in assay [7] and in assay [8] was inactive.

With `OCC1CCN(Cc2cccc(-c3ccc(-c4nc5ccc(F)cc5[nH]4)cc3)c2)CC1`, the growth inhibition is 86% (active) in assay [1] and 101% (active) in assay [4]. Besides, the values for the inhibition in assay [2] and in assay [3] were 11% and 4%, respectively. The outcome in assay [5], in assay [6], in assay [7] and in assay [8] was inactive.

Regarding `N=C(N)c1ccc2nc(SCc3ccccc3)[nH]c2c1`, the results for the growth inhibition in assay [1] and in assay [4] were 100% (active) and 97% (active), respectively. For the same molecule, the inhibition was -1% in assay [2] and 1% in assay [3]. The outcome in assay [5], in assay [6], in assay [7] and in assay [8] was inactive.

On to `COc1ccccc1C1CCN(C2CCC(NC(=O)/C=C/c3cccc(C(F)(F)F)c3)CC2)CC1` (stereo not given), for which the growth inhibition in assay [1] is 34%; in assay [4], 99% (active). Further, the inhibition in assay [2] is 38%; in assay [3], -3%. Further, the outcome in assay [5], in assay [6], in assay [7] and in assay [8] was inactive.

As to `Cc1ccc(Nc2nc(C)cc(Nc3cccc(NS(C)(=O)=O)c3)n2)cc1`, the growth inhibition was 8% in assay [1] and 96% (active) in assay [4]. The inhibition in assay [2] is -3%; in assay [3], 0%. For the same molecule, the outcome in assay [5], in assay [6], in assay [7] and in assay [8] was inactive.

On to `OCCN1CCN(c2nc(Nc3cccc(F)c3)c3cnn(-c4ccccc4)c3n2)CC1`, for which the growth inhibition in assay [1] was 76% (active); in assay [4], 100% (active). Further, the inhibition was 89% (active) in assay [2] and -2% in assay [3]. Also, the outcome in assay [5], in assay [6], in assay [7] and in assay [8] was inactive.

Consider `O=C(/C=C/c1ccc(Cl)c(Cl)c1)NCCCCCN1CCC(NC(=O)c2ccc([N+](=O)[O-])cc2)CC1`, for which the growth inhibition in assay [1] is 6%; in assay [4] it was 100% (active). The inhibition in assay [2] was 36%; in assay [3] it was -2%. Besides, the outcome in assay [5], in assay [6], in assay [7] and in assay [8] was inactive.
